According to PubChem BioAssay (NCATS):
Records with an inconclusive call do not appear. Unmarked numbers belong to inactive results. The source made the active and inactive calls. Calls follow the shape of the full dose curve.

biological target: Peroxisome proliferator-activated receptor delta (Homo sapiens) (UniProt Q03181); test: qHTS assay for small molecule agonists of peroxisome proliferator-activated receptor delta signaling (AID 588534); settings: HEK293T PPARdelta-UAS-bla, beta-lactamase ratio, 18 h; series mostly up to 76.7 µM; activation: at the top concentration;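 also: 0% = DMSO basal wells and 100% = positive control agonist at 10 µM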
Sequence (Q03181 whole entry, looked up): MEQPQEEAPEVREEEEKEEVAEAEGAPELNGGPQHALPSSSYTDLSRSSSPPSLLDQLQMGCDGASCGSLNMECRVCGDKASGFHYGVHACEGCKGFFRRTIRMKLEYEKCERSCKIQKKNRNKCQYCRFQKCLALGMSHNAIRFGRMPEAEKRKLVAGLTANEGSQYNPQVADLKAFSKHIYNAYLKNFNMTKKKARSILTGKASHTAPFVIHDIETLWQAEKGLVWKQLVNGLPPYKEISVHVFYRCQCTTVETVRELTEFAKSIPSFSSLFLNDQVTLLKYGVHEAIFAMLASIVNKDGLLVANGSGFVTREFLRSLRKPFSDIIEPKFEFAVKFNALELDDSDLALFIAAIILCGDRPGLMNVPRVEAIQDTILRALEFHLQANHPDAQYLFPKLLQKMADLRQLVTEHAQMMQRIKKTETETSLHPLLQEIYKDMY
Outline: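 EC50 and efficacy values derive from Hill fits of a concentration series in a beta-lactamase reporter cell assay. Exposure is 18 hrs at 37 C, with CCF4 fluorescence as the readout.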

Going from CNc1ccccc1 to NC(=O)c1ccccc1[N+](=O)[O-], the “activation” value rises from -5.3% to 9.96%.

Going from OCCOCCOCCOCCOCCO to COCCOCCOCCO, the “activation” value rises from 0.347% to 5.68%.

First: O=C1CCC(C2CCCCC2)CC1
Second: OC1CCCCC1
The “activation” value of the first is lower: 1.85% for the first, 6.65% for the second.

Compared with CCN(CC)c1cccc(O)c1, Cc1cccc(C)c1O is lower in “activation” value: 15.1% for the first, 2.41% for the second.

First: CCCOCC(C)O (stereo not given)
Second: C=C(C)C(=O)OCCC[Si](OC)(OC)OC
The “activation” value of the first is higher: 2.4% for the first, -3.67% for the second.

Compared with CC(C)(C)c1ccc(OCC2CO2)cc1 (stereo not given), CCNS(=O)(=O)c1ccc(C)cc1 is lower in “activation” value: 3.41% for the first, -0.0574% for the second.

First: N[C@@H]1[C@@H](O)[C@H](O)[C@@H](CO)O[C@H]1O
Second: NC(=O)c1ccc([N+](=O)[O-])cc1
The “activation” value of the first is lower: -0.472% for the first, 3.53% for the second.

Compared with O=[N+]([O-])c1ccc(Cl)cc1Cl, Cc1cc(C(=O)O)ccc1[N+](=O)[O-] is lower in “activation” value: 4.65% for the first, -9.84% for the second.

Compared with OCCC(F)(F)C(F)(F)C(F)(F)C(F)(F)C(F)(F)C(F)(F)C(F)(F)C(F)(F)F, COC(=O)CS is higher in “activation” value: -9.47% for the first, 3.74% for the second.

Compared with CCCCCCCCCCCCCCCCCC#N, CCCCCCCCCCCCN is lower in “activation” value: 5.39% for the first, 1.33% for the second.

First: CC(=O)OC1CCC(C(C)(C)C)CC1 (stereo not given)
Second: ON=C1CCCCC1
The “activation” value of the first is lower: 2.6% for the first, 8.04% for the second.

First: Nc1ccc(F)cc1F
Second: O=C(Cl)c1cccc(C(=O)Cl)c1
The “activation” value of the first is lower: 0.773% for the first, 5.99% for the second.

Compared with CC(C)C(C)C, COC(=O)c1cccc(C(=O)OC)c1 is lower in “activation” value: 20.6% for the first, 1.38% for the second.

With c1cc2c3c(c1)ccc1cccc(c13)C2 the “activation” value was 4.33%.

With O=[N+]([O-])c1cc(N(CCO)CCO)ccc1NCCO the outcome was “inactive”.
In the case of CC(CCC(=O)O)(c1ccc(O)cc1)c1ccc(O)cc1, the outcome was “inactive”.
With COc1ccc([N+](=O)[O-])cc1N the outcome was “inactive”.
